Measured values published in PubChem BioAssay (Tox21).
Records with an inconclusive call do not appear. Unmarked numbers belong to inactive results. Active and inactive are the calls of the source. Calls come from the whole dose curve; as a rule, active = well fitted cell-killing curve with a large enough effect in the repeat runs; inconclusive = weak or mixed curves, or effect the other way; inactive = flat fitted curve, though single readings scatter.

assay: qHTS RealTime-Glo MT Cell Viability Assay in HepG2 cells - 40 hour (AID 1224870); details: RealTime-Glo luminescence; series mostly up to 76.8 µM; note: nearly all actives have a fitted effect of over 50% in size
From the text: National Center for Advancing Translational Sciences [NCATS]
NIH Chemical Genomics Center [NCGC]
U.S. Environmental Protection Agency [EPA]
National Institutes of Environmental Health Sciences [NIEHS]
National Toxicology Program [NTP]
U.S. Food and Drug Administration [FDA]
Measure of cell viability is critical in the cell-base assay. Analysis of cell viability is necessary for the characterization of cell responses to cytotoxic drugs and environmental stress. A RealTime-Glo MT Cell Viability Assay to monitor cell viability in real time of continues cell culture during 40 hours of compound treatment was used to screen Tox21 10K library compounds in HepG2 cells. The RealTime-Glo MT Cell Viability Assay is a nonlytic, homogeneous, bioluminescent method to measure cell viability in real time using a simple, plate-based method. The assay involves adding NanoLuc luciferase and a cell-permeant prosubstrate to cells in culture. Viable cells reduce the proprietary prosubstrate to generate a substrate for NanoLuc luciferase. This substrate diffuses from cells into the surrounding culture medium, where it is rapidly used by the NanoLuc Enzyme to produce a luminescent signal. The signal correlates with the number of viable cells, making the assay well suited for cytotoxicity studies.
Tox21 Assay Protocol Summary:
The mixture of HepG2 cell suspension and reagents were dispensed at 600cells/6 ul/well in 1536-well tissue culture treated black solid bottom plates using a Multidrop dispenser. After the assay plates were incubated at a 37 C/5% CO2 incubator for 5 hours, 23 nL of compounds dissolved in DMSO, positive and negative controls was transferred to the assay plate by a pintool work station. The plates were incubated at 37 C for 40 hours. The luminescence intensity were measured at 0h, 8h, 16h, 24h, 32h and 40h time points using ViewLux plate reader during compound treatment.
% is set by controls: 0 for no effect and ±100 for the full control effect.

Compound | outcome | activity change, negative = cytotoxic
CC(C)(CO)C(O)C(=O)NCCCO (stereo not given) | inactive | –
COc1c2occc2c(OC)c2c(=O)cc(C)oc12 | inactive | –
O=C1NC(c2ccccc2)(c2ccccc2)C(=O)N1COP(=O)(O)O | inactive | –
c1ccc2c(CC3=NCCN3)cccc2c1 | inactive | –
CC(C)C1OCCN1CCOC(=O)NCCCCCCNC(=O)OCCN1CCOC1C(C)C (stereo not given) | inactive | –
CCCCCCCCCCCCCCC(=O)NC(CO)CCCCCCCCCCCCCC (stereo not given) | inactive | –
CCCCCCCCCOC(=O)c1ccccc1C(=O)OCCCCCCCCC | inactive | –
Cc1cccc(Cl)c1 | inactive | –
O=C[O][Al]([O]C=O)[O]C=O | inactive | –
CC(C)OC(=O)CCC(=O)OC(C)C | inactive | –
C[Si]1(C)O[Si](C)(C)O[Si](C)(C)O[Si](C)(C)O[Si](C)(C)O1 | inactive | –
OCC(O)CN1CCN(c2ccccc2)CC1 (stereo not given) | inactive | –
Cc1c(NC(=O)c2cccnc2)c(=O)n(-c2ccccc2)n1C | inactive | –
Nc1nnnn1-c1ccccc1 | inactive | –
CCCCCCC1(C)CCC(=O)O1 (stereo not given) | inactive | –
C=CC/C=C/C | inactive | –
CC12CCC(C1)C(C)(C)C2O (stereo not given) | inactive | –
CCCCOC(=O)[C@H](C)O | inactive | –
COCCc1ccccn1 | inactive | –
CC(C)Nc1ccccc1 | inactive | –

Compound | outcome | activity change, negative = cytotoxic
Fc1ccccc1 | inactive | –
CC1OCCC1=O (stereo not given) | inactive | –
C/C(CC(C)C)=N\O | inactive | –
CN(C)CCCO[C@@H]1[C@H]2OC(C)(C)O[C@H]2O[C@@H]1C(O)CO (stereo not given in full) | inactive | –
C[C@@H](O)C(=O)O | inactive | –
CC(C)=CCC/C(C)=C/COC=O | inactive | –
C=CCCCC | inactive | –
CC(=O)c1cc(C)oc1C | inactive | –
CC(S)C(C)S (stereo not given) | inactive | –
CCCCCc1cccc(=O)o1 | inactive | –
C=C(C)c1cccc(C(C)(C)N=C=O)c1 | inactive | –
CCCCOCCOC(=O)COc1ccc(Cl)cc1Cl | inactive | –
CC(C)=CCC[C@@](C)(O)[C@H]1CC=C(C)CC1 | inactive | –
CCCCCCCCCCCCCCCCCCOCCO | – | -6.69% [at 15.8 µM]
CC(=O)OCC(=O)Nc1cc(C#N)cc(NC(=O)COC(C)=O)c1Cl | inactive | –
CN(C)CCOC(=O)C(c1ccccc1)C1(O)CCCC1 (stereo not given) | inactive | –
CC(C)NCC(O)c1ccc2ccccc2c1 (stereo not given) | inactive | –
[O]=[Mo](=[O])=[O] | – | -4.78% [at 15.8 µM]
C#CCN[C@@H]1CCc2ccccc21 | inactive | –
CCCC(=O)OC/C=C(\C)CCC=C(C)C | inactive | –
